Test results as given in PubChem BioAssay (Tox21).
Inconclusive results are not listed. Active and inactive are the calls of the source. Unless noted, calls come from the whole dose curve; as a rule, active = well fitted curve in the direction sought with a large enough effect in the repeat runs; inconclusive = weak or mixed curves; inactive = no such curve, though single readings can be large; an effect the other way counts as inactive or inconclusive.

Legend:
[1] = qHTS assay to test for compound auto fluorescence at 535 nm (green) in HEK293 cells (AID 720680)
[2] = qHTS assay to test for compound auto fluorescence at 460 nm (blue) in HEK293 cell free culture (AID 720681)
In short: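 Blue fluorescence (Ex 405/Em 460 nm, triamterene-equivalent) was read immediately after pin transfer of compound or DMSO into medium (DMEM, 10% FBS) without cells.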

[3] = qHTS assay to test for compound auto fluorescence at 590 nm (red) in HEK293 cell free culture (AID 720683)
In short: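 Red-channel autofluorescence of compounds in culture medium (DMEM, 10% FBS), no cells, measured at 540/590 nm. Rose Bengal sodium is the reference fluorophore for equivalence.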

[4] = qHTS assay to test for compound auto fluorescence at 590 nm (red) in HepG2 cell free culture (AID 720684)
In short: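 Steps: dispense MEM/10% FBS medium, no cells; pin compound or DMSO vehicle; read red channel, Ex/Em 540/590 nm. Output given as Rose Bengal sodium equivalents.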

[5] = qHTS assay to test for compound auto fluorescence at 460 nm (blue) in HepG2 cell free culture (AID 720685)
In short: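 Compound (23 nL) or DMSO pinned into cell-free MEM with 10% FBS; blue fluorescence read at 405/460 nm excitation/emission, expressed as auto-fluorescence equivalency to triamterene.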

[6] = qHTS assay to test for compound auto fluorescence at 535 nm (green) in HepG2 cell free culture (AID 720686)
[7] = qHTS assay for identifying genotoxic compounds that show differential cytotoxicity against isogenic chicken DT40 cell lines with known DNA damage response pathways - Rev3 mutant cell line (AID 743014); note: nearly all actives have a fitted effect of over 55% in size; note: potency is the fitted concentration of half-maximal effect
[8] = qHTS assay to test for compound auto fluorescence at 535 nm (green) in HEK293 cell free culture (AID 720682)
In short: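 Fluorescein serves as the green reference fluorophore; each compound's intrinsic emission at 535 nm (excitation 485 nm) is reported as an equivalent amount of that dye, measured in serum-containing DMEM without cells.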

[9] = qHTS assay to test for compound auto fluorescence at 460 nm (blue) in HepG2 cells (AID 720687)
In short: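 Blue-channel autofluorescence (Ex/Em 405/460 nm, triamterene-equivalent) was measured after 1 hr compound exposure at 37 C, 5% CO2. Cells were HepG2, plated overnight at 37 C in MEM plus 10% FBS.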

[10] = target: Glucocorticoid receptor (Homo sapiens) (UniProt P04150); test: qHTS assay to identify small molecule agonists of the glucocorticoid receptor (GR) signaling pathway (AID 720691; active = well fitted activation curve with a large enough effect in the signal ratio in the repeat runs, not every such curve was filed as active; the % refers to the signal ratio)
Chain of Glucocorticoid receptor (Homo sapiens) (P04150 whole entry, looked up): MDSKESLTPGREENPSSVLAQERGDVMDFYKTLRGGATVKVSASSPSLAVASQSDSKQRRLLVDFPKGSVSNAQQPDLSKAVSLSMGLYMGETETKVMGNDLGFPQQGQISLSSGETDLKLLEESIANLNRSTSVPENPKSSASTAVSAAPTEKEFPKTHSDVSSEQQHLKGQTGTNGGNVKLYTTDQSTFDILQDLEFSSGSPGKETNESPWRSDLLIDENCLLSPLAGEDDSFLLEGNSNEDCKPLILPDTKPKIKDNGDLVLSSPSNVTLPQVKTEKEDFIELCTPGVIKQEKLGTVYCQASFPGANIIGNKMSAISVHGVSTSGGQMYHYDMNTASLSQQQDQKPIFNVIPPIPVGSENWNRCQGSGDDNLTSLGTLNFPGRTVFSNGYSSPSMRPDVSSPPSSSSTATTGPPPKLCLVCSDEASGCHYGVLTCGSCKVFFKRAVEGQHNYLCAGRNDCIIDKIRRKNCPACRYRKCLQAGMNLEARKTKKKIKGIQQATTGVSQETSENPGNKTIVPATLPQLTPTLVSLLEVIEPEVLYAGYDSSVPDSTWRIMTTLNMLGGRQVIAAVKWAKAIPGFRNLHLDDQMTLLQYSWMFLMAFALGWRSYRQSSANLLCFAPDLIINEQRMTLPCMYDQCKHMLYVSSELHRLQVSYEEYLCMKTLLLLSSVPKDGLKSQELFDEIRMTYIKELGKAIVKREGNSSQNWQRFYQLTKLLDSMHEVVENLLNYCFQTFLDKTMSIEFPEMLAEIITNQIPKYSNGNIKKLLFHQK
In short: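 Beta-lactamase reporter activity, read as fluorescence intensity, was measured in GR-bla HeLa cells exposed to compounds for 18 h at 37 C and then loaded with LiveBLAzer B/G FRET substrate for 2 h at room temperature.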

[11] = target: Glucocorticoid receptor (Homo sapiens) (UniProt P04150); test: qHTS assay to identify small molecule antagonists of the glucocorticoid receptor (GR) signaling pathway (AID 720692; active = well fitted inhibition curve with a large enough effect in the signal ratio in the repeat runs, not every such curve was filed as active; the % refers to the signal ratio)
In short: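 Fluorescence from cleaved LiveBLAzer B/G FRET substrate reports GRE-driven beta-lactamase in HeLa cells; compounds are tested against 5 nM dexamethasone (final) over 18 h at 37 C, substrate incubation 2 h at room temperature.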

[12] = qHTS assay to identify small molecule antagonists of the glucocorticoid receptor (GR) signaling pathway - cell viability counter screen (AID 720693); note: nearly all actives have a fitted effect of over 55% in size; note: potency is the fitted concentration of half-maximal effect
[13] = qHTS assay for identifying genotoxic compounds that show differential cytotoxicity against isogenic chicken DT40 cell lines with known DNA damage response pathways - wild type cell line (AID 743012); note: nearly all actives have a fitted effect of over 60% in size; note: potency is the fitted concentration of half-maximal effect
In short: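 Quantitative HTS on parental DT40 cells: 40 h compound treatment at 37 C/5% CO2, with viability then determined by CellTiter-Glo luminescence. Values serve as the DNA repair-proficient reference for differential cytotoxicity.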

[14] = qHTS assay for identifying genotoxic compounds that show differential cytotoxicity against isogenic chicken DT40 cell lines with known DNA damage response pathways - Rad54/Ku70 mutant cell line (AID 743015); note: nearly all actives have a fitted effect of over 60% in size; note: potency is the fitted concentration of half-maximal effect
[15] = qHTS assay to identify small molecule antagonists of the androgen receptor (AR) signaling pathway - cell viability counter screen (AID 743033; note: nearly all actives have a fitted effect of over 45% in size; note: potency is the fitted concentration of half-maximal effect)
[16] = target: Androgen receptor (Homo sapiens) (UniProt P10275); test: qHTS assay to identify small molecule agonists of the androgen receptor (AR) signaling pathway using the MDA cell line (AID 743040; note: nearly all actives have a fitted effect of over 20% in size)
Chain of Androgen receptor (Homo sapiens) (P10275 whole entry, looked up): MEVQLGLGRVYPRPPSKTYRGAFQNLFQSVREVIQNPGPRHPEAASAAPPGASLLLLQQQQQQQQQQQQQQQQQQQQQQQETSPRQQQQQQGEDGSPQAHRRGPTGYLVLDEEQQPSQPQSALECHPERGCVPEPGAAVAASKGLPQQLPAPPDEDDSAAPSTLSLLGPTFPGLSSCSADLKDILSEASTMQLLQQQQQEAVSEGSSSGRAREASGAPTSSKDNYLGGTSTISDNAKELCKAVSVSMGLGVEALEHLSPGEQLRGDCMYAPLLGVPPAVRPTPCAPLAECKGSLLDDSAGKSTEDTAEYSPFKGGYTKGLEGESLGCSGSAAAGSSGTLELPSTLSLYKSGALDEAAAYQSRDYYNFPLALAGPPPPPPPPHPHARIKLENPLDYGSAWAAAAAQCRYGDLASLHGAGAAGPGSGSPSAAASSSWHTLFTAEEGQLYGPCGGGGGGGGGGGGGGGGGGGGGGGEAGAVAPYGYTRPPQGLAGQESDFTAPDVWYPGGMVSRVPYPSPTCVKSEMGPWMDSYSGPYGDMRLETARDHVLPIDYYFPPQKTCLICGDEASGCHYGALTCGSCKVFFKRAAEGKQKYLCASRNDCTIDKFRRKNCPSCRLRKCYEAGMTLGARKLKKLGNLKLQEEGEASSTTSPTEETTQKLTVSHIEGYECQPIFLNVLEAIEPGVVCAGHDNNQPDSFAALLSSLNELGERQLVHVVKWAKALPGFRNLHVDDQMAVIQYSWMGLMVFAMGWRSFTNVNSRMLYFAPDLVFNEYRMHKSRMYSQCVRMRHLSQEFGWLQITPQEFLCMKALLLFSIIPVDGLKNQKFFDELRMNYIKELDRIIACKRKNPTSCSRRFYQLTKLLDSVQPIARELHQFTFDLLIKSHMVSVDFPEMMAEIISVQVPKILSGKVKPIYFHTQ
In short: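 Cells plated, 5 h at 37C/0% CO2; compound or DMSO pinned; 16 h at 37C; ONE-Glo added; luminescence measured after 30 min at room temperature. Reporter line: MDA-kb2 with MMTV-luciferase responsive to AR and GR.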

[17] = qHTS assay to identify small molecule antagonists of the androgen receptor (AR) signaling pathway using the MDA cell line - cell viability counter screen (AID 743041; note: nearly all actives have a fitted effect of over 45% in size; note: potency is the fitted concentration of half-maximal effect)
In short: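 Cells were plated at 3,000 per well and left 5 h. Compounds in DMSO were then pinned in, followed by R1881. After 16 h at 37C, CellTiter-Fluor fluorescence gave viability.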

[18] = target: Androgen receptor (Homo sapiens) (UniProt P10275); test: qHTS assay to identify small molecule antagonists of the androgen receptor (AR) signaling pathway using the MDA cell line (AID 743042; note: nearly all actives have a fitted effect of over 55% in size)
In short: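 Antagonist mode: compounds plus R1881 agonist added to MDA-kb2 AR-luc cells, incubated 16 h at 37C. Luciferase reporter luminescence quantified, with multiplexed CellTiter-Fluor readout for cell viability.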

[19] = target: Androgen receptor (Homo sapiens) (UniProt P10275); test: qHTS assay to identify small molecule antagonists of the androgen receptor (AR) signaling pathway (AID 743035; active = well fitted inhibition curve with a large enough effect in the signal ratio in the repeat runs, not every such curve was filed as active; the % refers to the signal ratio; note: potency is the fitted concentration of half-maximal effect)
In short: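 Cell line: GeneBLAzer AR-UAS-bla GripTite (HEK293). Stimulus: R1881 added after compound. Exposure: 16 h, 37C, 5% CO2. Readout: LiveBLAzer B/G FRET fluorescence after 2 h at room temperature.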

[20] = target: Androgen receptor (Homo sapiens) (UniProt P10275); test: qHTS assay to identify small molecule agonists of the androgen receptor (AR) signaling pathway (AID 743036; active = well fitted activation curve with a large enough effect in the signal ratio in the repeat runs, with a control signal flat, not every such curve was filed as active; the % refers to the signal ratio)
In short: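 Fluorescence from a beta-lactamase FRET substrate served as read-out in AR-UAS-bla GripTite HEK293 cells. Cells were treated with DMSO-dissolved compounds for 16 h at 37C, then with LiveBLAzer B/G substrate for 2 h at room temperature.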
% is set by controls: 0 for no effect and ±100 for the full control effect.

C=CC(=O)OCC1CC2CC1C1CCC(COC(=O)C=C)C21 (stereo not drawn)
active: Potency [7] 24.3 µM
inactive: outcome [1] | Potency [2] | outcome [3] | outcome [4] | Potency [5] | outcome [6]

NC1[C@H]2CN(c3nc4c(cc3F)c(=O)c(C(=O)O)cn4-c3ccc(F)cc3F)C[C@@H]12 (stereo partly drawn)
inactive: outcome [1] | outcome [8] | outcome [3] | outcome [4] | Potency [5] | outcome [6] | Potency [9] | Potency [10] | Potency [11] | Potency [12] | Potency [15] | outcome [16] | Potency [17] | Potency [18]
active: Potency [13] 4.73 µM | Potency [7] 6.68 µM | Potency [14] 7.5 µM

CC[C@]1(O)C[C@H]2CN(CCc3c([nH]c4ccccc34)[C@@](C(=O)OC)(c3cc4c(cc3OC)N(C=O)[C@H]3[C@@](O)(C(=O)OC)[C@H](OC(C)=O)[C@]5(CC)C=CCN6CC[C@]43[C@@H]65)C2)C1
inactive: outcome [1] | Potency [2] | outcome [3] | outcome [4] | Potency [5] | outcome [6] | Potency [9] | Potency [10] | Potency [12] | Potency [15] | outcome [16] | Potency [18]
active: Potency [13] 0.0075 µM | Potency [7] 0.0053 µM | Potency [14] 0.0106 µM | Potency [19] 0.0338 µM

CCC(=O)C1CC(C(C)C)CC=C1C (stereo not drawn)
inactive: outcome [1] | Potency [2] | outcome [3] | outcome [4] | Potency [5] | outcome [6] | Potency [9] | Potency [10] | Potency [13] | Potency [7] | Potency [14] | Potency [15] | Potency [19] | outcome [20] | outcome [16] | Potency [17] | Potency [18]

CN1CCCN=C1COC(=O)C(O)(c1ccccc1)C1CCCCC1 (stereo not drawn)
inactive: outcome [1] | Potency [2] | outcome [3] | outcome [4] | Potency [5] | outcome [6] | Potency [10] | Potency [11] | Potency [12] | Potency [17]

CCC1(CO)COCOC1
inactive: outcome [1] | Potency [2] | outcome [3] | outcome [4] | Potency [5] | outcome [6] | Potency [9] | Potency [10] | Potency [11] | Potency [12] | Potency [15] | Potency [17]

CN1C(=O)OC(C)(C)C1=O
inactive: outcome [1] | Potency [2] | outcome [3] | outcome [4] | Potency [5] | outcome [6] | Potency [9] | Potency [10] | Potency [11] | Potency [12] | Potency [13] | Potency [7] | Potency [14] | Potency [15] | Potency [17]

COc1cc(C(=O)NC2CCN(C)CC2)ccc1Nc1ncc2c(n1)N(C1CCCC1)CC(F)(F)C(=O)N2C
inactive: outcome [1] | Potency [2] | outcome [3] | outcome [4] | Potency [5] | outcome [6] | outcome [16]
active: Potency [12] 22.5 µM | Potency [13] 0.0044 µM | Potency [7] 0.0025 µM | Potency [14] 0.0056 µM | Potency [15] 15.9 µM | Potency [19] 0.0032 µM | Potency [17] 62.8 µM

O=C(O)c1ccc(OCCCOc2ccc(C(=O)O)cc2)cc1
inactive: outcome [1] | Potency [2] | outcome [3] | outcome [4] | Potency [5] | outcome [6] | Potency [9] | Potency [12] | Potency [13] | Potency [14] | Potency [15] | Potency [17]

CCCC(C(=O)OCCN(CC)CC)(c1ccccc1)c1ccccc1
active: Potency [13] 8.41 µM | Potency [7] 10.6 µM | Potency [14] 18.8 µM
inactive: outcome [1] | Potency [2] | outcome [3] | outcome [4] | outcome [6] | Potency [9] | Potency [10] | Potency [12]

CCCCCCNC(=O)n1cc(F)c(=O)[nH]c1=O
active: Potency [13] 8.41 µM | Potency [14] 11.9 µM
inactive: outcome [1] | Potency [2] | outcome [3] | outcome [4] | Potency [5] | outcome [6] | Potency [9] | Potency [10] | Potency [12] | Potency [17]

CN1C(=O)N(c2ccccc2Br)Cc2cnc(Nc3ccc4c(c3)OCC(CO)O4)nc21 (stereo not drawn)
inactive: outcome [1] | Potency [2] | outcome [3] | outcome [4] | Potency [5] | outcome [6] | Potency [9]
active: Potency [12] 13.8 µM | Potency [13] 7.7 µM | Potency [7] 9.69 µM | Potency [15] 43.6 µM

Oc1cccc(Nc2ccccc2)c1
inactive: outcome [1] | Potency [2] | outcome [3] | outcome [4] | Potency [5] | outcome [6] | Potency [10] | Potency [12] | Potency [13] | Potency [15] | Potency [17]

CCC1NC(=O)c2cc(S(N)(=O)=O)c(Cl)cc2N1 (stereo not drawn)
inactive: fluorescence, % of fluorescein [1] -0.0959% [at 18.6 µM] | fluorescence, % of fluorescent control [2] -0.0955% [at 18.6 µM] | fluorescence, % of fluorescent control [3] -0.121% [at 18.6 µM] | fluorescence, % of Rose Bengal [4] -0.427% [at 18.6 µM] | fluorescence, % of fluorescein control [6] 0.0837% [at 18.6 µM] | fluorescence, % of fluorescent control [9] -0.0496% [at 18.6 µM] | Potency [10] | Potency [11] | Potency [12] | Potency [13] | Potency [14] | Potency [15] | Potency [17]

CC1=C(Br)C(=O)C(Br)=C/C1=C(/c1ccccc1S(=O)(=O)O)c1cc(Br)c(O)c(Br)c1C
active: Potency [13] 20.8 µM | Potency [7] 20.8 µM | Potency [14] 20.8 µM
inactive: outcome [1] | outcome [8] | outcome [3] | outcome [4] | Potency [5] | outcome [6] | Potency [9] | Potency [10] | Potency [11] | Potency [12]

O=C(O)CCCCCCCCCCCBr
inactive: outcome [1] | Potency [2] | outcome [3] | outcome [4] | outcome [6] | Potency [9] | Potency [10] | Potency [11] | Potency [12] | Potency [7] | Potency [15] | Potency [17]
